Test results: PubChem BioAssay (NCI)
About 83,000 compounds went through this panel and 20% of them were active in at least one assay; those are over-represented in the sample as a whole.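 In brief: 96-well plates, 48 h treatment, single concentration, percent growth endpoint.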 Active and inactive are the calls of the source. The calls were made as follows: active = growth percent below 10; inactive = the rest.

Key:
Experiment in all cases: NCI-60 one-dose screen, 48 h (100 = growth as untreated, 0 = no growth, -100 = all killed)
Settings in all cases: 10 µM
[1] = system: NCI-H23 lung
[2] = system: NCI-H226 lung
[3] = system: NCI-H322M lung
[4] = system: HOP-62 NSCLC
[5] = system: NCI-H460 lung
[6] = system: HOP-92 NSCLC
[7] = system: NCI-H522 lung
[8] = system: A549/ATCC NSCLC
[9] = system: 786-0 renal
[10] = system: COLO 205 colon

Measured: growth

COc1cc(/C=C2\C(=O)Nc3cc(C)c(O)cc32)cc(OC)c1OC
inactive: [1] 65.2% | [2] 79.8% | [3] 80% | [4] 85.7% | [5] 40% | [6] 63.6% | [7] 41.6% | [8] 50.1% | [9] 70.1% | [10] 69.1%

Cc1nc2scc(-c3ccc(Cl)cc3)n2c(=O)c1CCN1CCOCC1
inactive: [1] 101% | [2] 94.6% | [3] 89.7% | [4] 89% | [5] 107% | [6] 81.6% | [7] 86.8% | [8] 99.6% | [9] 98.8% | [10] 99.9%

Cc1cc(C)c2nc(C)c(C)[n+]([O-])c2c1
inactive: [1] 97.1% | [2] 103% | [3] 94.7% | [4] 73.4% | [5] 115% | [6] 93.4% | [7] 85.2% | [8] 68.6% | [9] 103% | [10] 111%

COc1ccc(-c2n/c(=C\c3c(O)[nH]c4ccccc34)cc3c2=Nc2ccccc2-3)cc1
inactive: [1] 33.8% | [2] 59.7% | [3] 96% | [4] 86.2% | [6] 42.1% | [7] 63.1% | [8] 37.4% | [10] 35.9%
active: [5] 9.63% | [9] -31.3%

Cn1cnc([N+](=O)[O-])c1/C=C1\Oc2ccc(Cl)cc2C1=O
inactive: [1] 93.9% | [2] 94.8% | [3] 91% | [4] 93.5% | [5] 99.4% | [6] 94% | [7] 52.8% | [8] 98.4% | [9] 91.9% | [10] 100%

CCOC(=O)c1cc2c(n1Cc1cc(OC)cc(OC)c1)-c1oncc1CC2
inactive: [1] 38.4% | [2] 30.5% | [4] 58% | [6] 80% | [8] 29% | [9] 33.7%
active: [3] -1.31% | [5] 9.46% | [7] 4.32% | [10] 1.38%

CNC(=O)c1cc(Oc2ccc(NC(=O)Nc3ccc(Cl)c(C(C)(C)C)c3)c(F)c2)ccn1
inactive: [1] 19.7% | [2] 36.2% | [3] 107% | [4] 64.4% | [5] 48.8% | [6] 75.9% | [7] 28.7% | [8] 37.4% | [9] 79% | [10] 19.6%

O=C(Nc1ccc(Oc2ccc(Nc3nc4ccccc4s3)cc2)cc1)Nc1ccc(Cl)c(Cl)c1
active: [1] 8.31% | [7] 7.82%
inactive: [2] 46.5% | [3] 56.6% | [4] 47% | [5] 15.8% | [6] 37.9% | [8] 32.8% | [9] 43.3% | [10] 31.1%

CC(=O)CS(C)(=O)=O
inactive: [1] 102% | [2] 101% | [3] 113% | [4] 106% | [5] 114% | [6] 98.5% | [7] 93.7% | [8] 96.7% | [9] 106% | [10] 106%

COC(=O)[C@]12CC[C@@H](C)[C@H](C)[C@@H]1C1=CC[C@@H]3[C@@]4(C)C[C@@H](O)[C@H](O)[C@@](C)(CO)[C@@H]4[C@H](O)C[C@@]3(C)[C@]1(C)CC2
active: [1] -50% | [2] -42.8% | [3] -29% | [4] -59.5% | [5] -72.5% | [6] -56% | [7] -78.9% | [8] -62.3% | [9] -65.1% | [10] -87.5%
